Compound activity as filed in PubChem BioAssay.
A selection: hits, their analogues and other compounds. The true share with any hit is near 5.7%.
B2AR arrestin: recruits beta-arrestin to the human beta2-adrenergic receptor; P07550; Potency, µM (highest dose often 46.1 µM), usual class: activators; beta-arrestin recruitment to beta2AR, cell-based reporter; 330,000 compounds, 0.02% hits; note: nearly all actives have a fitted effect of over 65% in size
VP16 counter: inhibits Gal4-VP16 luciferase reporter, ROR gamma counter-screen; Drosophila S2 Gal4-VP16 UAS-luciferase, luminescence, 20 h; Potency, µM (doses to about 53.6 µM), usual class: inhibitors; 310,000 compounds, 3.5% hits; AID 2546;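 note: Gal4-VP16 expression switched on by copper sulfate through the metallothionein promoter; nearly all actives have a fitted effect of over 50% in size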
RORg inh: blocks mouse ROR gamma transcriptional activity. Drosophila S2 Gal4-RORgamma UAS-luciferase reporter, 20 h. Potency, µM (series often up to 53.6 µM), usual class: inhibitors. 310,000 compounds, 5.4% hits; note: nearly all actives have a fitted effect of over 60% in size
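Stably transfected Drosophila Schneider cells are the test system, with ROR gamma fused to Gal4 and luciferase under UAS control; luminescence is read after 20 hr of 700 uM copper sulfate induction at ambient temperature.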
NPSR antagonist: blocks cAMP signaling of the human neuropeptide S receptor. Q6W5P4. CHO-NPSR cells, cAMP TR-FRET, antagonist mode. Potency, µM (highest dose often 38.3 µM), most hits filed as inhibitors. 220,000 compounds, 1% hits. AID 1461; note: nearly all actives have a fitted effect of over 50% in size
Target sequence (Q6W5P4 whole entry, looked up): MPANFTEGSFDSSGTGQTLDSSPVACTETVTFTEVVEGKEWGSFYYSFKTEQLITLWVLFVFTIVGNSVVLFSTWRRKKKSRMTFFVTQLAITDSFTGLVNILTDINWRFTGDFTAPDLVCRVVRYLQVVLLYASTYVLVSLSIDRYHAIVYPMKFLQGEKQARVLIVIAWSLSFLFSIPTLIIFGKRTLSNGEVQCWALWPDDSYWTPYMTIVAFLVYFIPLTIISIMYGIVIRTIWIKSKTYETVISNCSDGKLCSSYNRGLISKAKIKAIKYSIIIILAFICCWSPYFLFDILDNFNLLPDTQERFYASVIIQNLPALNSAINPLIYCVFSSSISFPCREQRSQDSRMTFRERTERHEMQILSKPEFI
Each line names hits and unclear results; the compound was inactive in the other large screens. Calls come from the whole dose curve; as a rule, active = well fitted curve in the direction sought with a large enough effect; inconclusive = small, poorly fitted or top-dose-only effect, or another doubt; inactive = no such curve, though single readings can be large; an effect the other way counts as inactive or inconclusive.

CCOc1ccc(NC(=O)c2cc3ccccc3cc2O)cc1	none
Cc1nn(Cc2n[nH]c(=S)n2Cc2ccccc2)c(C)c1Cl	VP16 counter 20µM, RORg inh 5.62µM
COc1ccc(-c2cc(C(=O)Nc3ccc(S(=O)(=O)Nc4ncccn4)cc3)c3ccccc3n2)cc1	none
COc1ccc(S(=O)(=O)Nc2ccc(Cc3ccncc3)cc2)cc1OC	VP16 counter 7.94µM, RORg inh inconclusive (no result: NPSR antagonist)
CCC1=C2CC[C@H]3C(=O)N(c4ccccc4)C(=O)[C@H]3[C@H]2[C@@]2(Cc3ccccc3)C(=O)N(CC(=O)OC)C(=O)N2C1=O	none (no result: B2AR arrestin, NPSR antagonist)
Cc1ccc(/C=C/C(=O)N2CC(=O)Nc3ccccc32)o1	VP16 counter 15.8µM, RORg inh inconclusive
O=C(O)CCC(=O)c1ccc2ccc3cccc4ccc1c2c34	VP16 counter 10µM, RORg inh 11µM
O=C1NC(=Nc2cccc(Cl)c2)SC1Cc1cccc(Cl)c1Cl (stereo unspecified)	VP16 counter inconclusive, RORg inh inconclusive
COc1ccc(/C=N/NC(=O)c2ccncc2)cc1CN1CCOCC1	none
CC(C)(C)c1ccc(-c2nnc(SC3CCOC3=O)n2Cc2ccccc2)cc1 (stereo unspecified)	VP16 counter inconclusive, RORg inh 16µM
Cc1ccc(C)c(SCC(=O)c2ccc[nH]2)c1	none
O=C(CC12CC3CC(CC(C3)C1)C2)NC(=S)N1CCCCC1	VP16 counter 3.55µM, RORg inh 4.47µM
COc1ccccc1Cn1c(=S)[nH]c2ccc(Br)cc2c1=O	VP16 counter 5.6µM, RORg inh 2µM (no result: NPSR antagonist)
CO/N=C(\C(=O)O)c1csc(NN=C(C)C)n1	none
Cc1onc(-c2ccccc2Cl)c1C(=O)Nc1ccc(CN2CCCC2)cc1	none
S=C(Nc1ccccc1)Nc1ccc(Br)cn1	VP16 counter 5.6µM, RORg inh 0.89µM
CC1=NN(C(=O)Cn2ccc([N+](=O)[O-])n2)C(O)(C(F)(F)F)C1 (stereo unspecified)	VP16 counter inconclusive, RORg inh inconclusive
Cc1cc(C)c[n+](C2=C([O-])c3ccccc3C(=O)/C2=N\S(=O)(=O)c2cccs2)c1	none
Clc1ccccc1-c1ccc2ncnc(NCCN3CCOCC3)c2c1	none (no result: B2AR arrestin, NPSR antagonist)
Cn1c(-c2c(N)n(CCc3ccccc3)c3nc4ccccc4nc23)nc2ccccc21	VP16 counter 13µM, RORg inh inconclusive
CC(C)OC(=O)c1c2nc3ccccc3nc2n2c1[nH]c(=O)c1ccccc12	NPSR antagonist 10µM
COC(=O)C1=NNC2(c3ccc(Cl)cc3)C(=O)N(c3ccccc3)C(=O)C12 (stereo unspecified)	none
CC(Oc1cccc(Cl)c1)C(=O)N1CCCN(C)CC1 (stereo unspecified)	none (no result: NPSR antagonist)
CC(=O)Nc1ccc(S(=O)(=O)N2CCC(c3nnc(-c4ccc(C)cc4)o3)CC2)cc1	B2AR arrestin inconclusive, VP16 counter inconclusive, RORg inh 14µM (no result: NPSR antagonist)
COC(=O)CNC(=O)COC(=O)c1ccc(Cl)nc1	none
O=C(NC(=S)Nc1ccc(N2CCOCC2)c(Cl)c1)C(c1ccccc1)c1ccccc1	VP16 counter 5.6µM, RORg inh 2.8µM, NPSR antagonist inconclusive
O=C(/C=C/c1ccccc1)NC(=S)Nc1ccc(N2CCOCC2)c(Cl)c1	VP16 counter inconclusive, RORg inh 2.5µM
COc1ccccc1-c1nnc(NC(=O)CSc2nncn2C)s1	VP16 counter inconclusive, RORg inh 8.9µM
COc1cc2c(cc1OC)C1O[C@](c3ccsc3)(C2)Oc2c1c(=O)oc1ccc(F)cc21	none (no result: NPSR antagonist)
COc1ccc(-n2c(=S)[nH]c3cc(C(=O)N4CCN(c5ccccc5)CC4)ccc3c2=O)c(OC)c1	VP16 counter 13µM, RORg inh inconclusive (no result: NPSR antagonist)
COc1ccc(CNC(=O)c2nccnc2CO)cc1	none (no result: NPSR antagonist)
